Measured values from PubChem BioAssay (EPA / NIEHS).
The source made the active and inactive calls. The calls were made as follows: active = hit-call score of the fitted dose curve at least 0.9, where 1 is the maximum; inactive = score below 0.9.

These molecules were tested on HGF (gene 3082) (assay: LTEA_HepaRG_HGF: Life Technologies and Expression Analysis (LTEA) Assay for Hepatocyte Growth Facto (HGF) using HepaRG (AID 2283505)). Conditions: mRNA level, 48 h; actives raise or lower the signal.
Procedure: LTEA_HepaRG is a cell based, multiplexed-readout assay that uses HepaRG, a human liver cell line, with measurements taken at 48 hours after chemical dosing on a 96-well plate.LTEA_HepaRG_HGF is one of 102 assay component(s) measured in the LTEA HepaRG cell culture assay. It is a marker of Cell proliferation, survival, death.Data from the assay component LTEA_HepaRG_HGF was analyzed into 1 endpoint. This assay endpoint, LTEA_HepaRG_HGF, was analyzed with bidirectional fitting relative to DMSO as the negative control and baseline of activity. Using a type of inducible reporter, measures of mRNA induction for gain or loss-of-signal activity can be used to understand regulation of transcription factor activity. To generalize the intended target to other relatable targets, this assay endpoint is annotated to the growth factor intended target family, where the subfamily is hepatocyte growth factor.
A total of 1060 chemcials from the ToxCast library were tested in eight-point concentration-response experiments. Cell culture and cytotoxicity assays were conducted at Thermo Fisher Scientific's Custom Services facility (Madison, WI). A single lot of human HepaRG cells (Thermo Fisher Scientific, Frederick, MD) was used for the cell culture experiments. 96-well format collagen type I coated plates of human HepaRG cells were prepared using established methods. Briefly, cryopreserved HepaRG cells were thawed, plated at a density of approximately 100,000 cells/well in HepaRG Thaw, Plate, and General Purpose media (HPRG770, Thermo Fisher Scientific), and incubated for 48 hours. 0.5% DMSO was selected as vehicle control to balance the requisite need of DMSO in HepaRG cultures to maintain differentiation (for example, baseline metabolism, proportions of hepatocytes vs. cholangiocytes), while enabling further hepatic receptor pathway activation (for example, PXR and CAR) in response to chemical exposure. 48 hours after plating, the culture medium was replaced with HepaRG Serum-Free Incudtion Media. Cells were exposed to each test chemical in duplicate and maintained in CO2 incubators for another 48 hours. Chemical plates were thawed to room temperature and 200x concentrations of treatment groups were prepared. 8-point conentration-reponse curves were made with the highest exposure at 100 uM, followed by half-log dilutions, all in 0.5% DMSO. Each test plate contained variouse controls, induction positive controls (1mM phenobarbital), cytotoxicity positive controls ([…] aflatoxin B1), vehicle controls (0.5% DMSO), and total lysis controls (0.5% DMSO). Cell morphology images were taken using an Essen IncuCyte FLR automated microscope, with six 96-well plates imaged in about 24 minutes. Images were captured and exported and JPEG files. Spent culture media was transfered to black-well plates for the LDH assay, and remaining media was sorted at -80 C for later use. Cells were treated with RLT buffer and frozen until shipped for gene expression analysis. Total RNA was isolated from the cell suspension in 75 uL of Buffer RLT (Qiagen, Germantown, MD 20874) by Quintiles/Expression Analysis (Durham, NC) using a custom isolation procedure. Total RNA from each plate well was transferred to a preamplification plate. Fluidigm's 96.96 Dynamic ArrayTM (Fluidigm, Amsterdam, the Netherlands) technology was used for gene expression analyses by quantitative reverse transcription polymerase chain reaction (qRT-PCR, performed by Quintiles/Expression Analysis, Durham, NC)89. Standard TaqManTM Assays (Applied Biosystems/ThermoFisher Scientific, Foster City, CA) were used to assess the expression of 93 genes selected based on their selectivity and sensitivity to important hepatic receptors known to be modulated by environmental chemicals; importance in human hepatocyte functionality; and hepatotoxicity. […]

SMILES	outcome	AC50
Cc1ccc(N(C)C)cc1	inactive	–
OC[C@@H](O)[C@@H](O)[C@H](O)[C@H](O)CO	inactive	–
Cc1cccc(C)c1O	inactive	–
CC(C)(C)c1cc(O)c(C(C)(C)C)cc1O	inactive	–
COc1cc(C=O)ccc1O	inactive	–
CC(C)c1ccc(C(=O)N=C(N)N)cc1S(C)(=O)=O	–	7.39 µM (active)
CCCCCC(=O)O	inactive	–
C1CCC(SSC2CCCCC2)CC1	inactive	–
Cc1cc(=O)[nH]c(=S)[nH]1	inactive	–
Cc1ccc(C(C)C)c(O)c1	inactive	–
CC=Cc1ccc(O)c(OC)c1	inactive	–
NC(=O)Cn1c(=O)cc(CCN2CCN(c3nccc4sccc34)CC2)c2ccc(F)cc21	inactive	–
CNCc1cc(F)ccc1Oc1ccc(Cl)c(Cl)c1	–	86.6 µM (active)
Cc1oc(-c2ccccc2)nc1CCOc1cccc2c1ccn2CCC(=O)O	inactive	–
COC(=O)c1ccc(O)cc1	inactive	–
CCCCCCC(=O)OCC	inactive	–
NCC1(Cc2noc(=O)[nH]2)CCCCC1	inactive	–
Oc1ccc2ccccc2c1N=Nc1ccccc1	inactive	–
Cc1ccc(C)c(C)c1	inactive	–
CCCCCCCCCCC	inactive	–

SMILES	outcome	AC50
COc1cc(-c2nc(NC(=O)c3cc4cc(C)cc(C)c4n3CC(=O)O)sc2CCC2CCCCC2)c(OC)cc1Cl	–	6.32 µM (active)
C=CCc1ccc(O)c(OC)c1	inactive	–
CCOc1ccc2c(c1)C(C)=CC(C)(C)N2	inactive	–
O=C(O)CCCCC(=O)O	inactive	–
NCCO	inactive	–
NS(=O)(=O)c1cc2c(cc1Cl)NCNS2(=O)=O	inactive	–
Nc1ccc(S(=O)(=O)c2ccc(N)cc2)cc1	inactive	–
CCc1c(C(=O)NN2CCCCC2)nn(-c2ccc(Cl)cc2Cl)c1-c1ccc(Br)cc1	–	90.4 µM (active)
Oc1ccc2c(c1)OC[C@@H](N1CCC(O)(c3ccc(F)cc3)CC1)[C@H]2O	inactive	–
CCOC(=O)C(C)(C)Oc1ccc(Cl)cc1	inactive	–
CC1(C)NC(=O)NC1=O	inactive	–
O=[N+]([O-])C(CO)(CO)CO	inactive	–
CC(=O)OC/C=C(\C)CCC=C(C)C	inactive	–
C[C@]12C=CC(=O)C=C1CC[C@@H]1[C@@H]2C(=O)C[C@@]2(C)[C@H]1CC[C@]2(O)C(=O)CO	inactive	–
Clc1cc(Cl)c(Cl)cc1Cl	inactive	–
CCCCCCOCCO	inactive	–
CCCCC(CC)COC(=O)CC(C(=O)OCC(CC)CCCC)S(=O)(=O)O (stereo not given)	inactive	–
CCCCCCCCCCCC(=O)OC	inactive	–
CCCCCCCCCCCCCCCCCC(=O)O	inactive	–
Cc1ccccc1Cl	inactive	–
